About 4,900 (1.5%) of roughly 330,000 compounds were called active.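 Rule for the calls: active = inhibition above the mean inhibition across the screen plus 3 SD (cut at about 25% in these data); inactive = the rest.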 For the sample, actives were picked, then their nearest neighbours and some compounds at random.
biological target: Platelet-activating factor acetylhydrolase (Homo sapiens) (UniProt Q13093); assay: pPAFAH enzyme inhibitors, primary screen, biochemical, fluorescence polarization, human (AID 463082); settings: recombinant pPAFAH, FP-rhodamine probe fluorescence polarization; at 3.39 µM; stronger effect = higher value;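 note: inhibitors block binding of the rhodamine activity-based probe so polarization drops; 0% = enzyme with DMSO and 100% = wells lacking pPAFAH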
Sequence (Q13093 whole entry, looked up): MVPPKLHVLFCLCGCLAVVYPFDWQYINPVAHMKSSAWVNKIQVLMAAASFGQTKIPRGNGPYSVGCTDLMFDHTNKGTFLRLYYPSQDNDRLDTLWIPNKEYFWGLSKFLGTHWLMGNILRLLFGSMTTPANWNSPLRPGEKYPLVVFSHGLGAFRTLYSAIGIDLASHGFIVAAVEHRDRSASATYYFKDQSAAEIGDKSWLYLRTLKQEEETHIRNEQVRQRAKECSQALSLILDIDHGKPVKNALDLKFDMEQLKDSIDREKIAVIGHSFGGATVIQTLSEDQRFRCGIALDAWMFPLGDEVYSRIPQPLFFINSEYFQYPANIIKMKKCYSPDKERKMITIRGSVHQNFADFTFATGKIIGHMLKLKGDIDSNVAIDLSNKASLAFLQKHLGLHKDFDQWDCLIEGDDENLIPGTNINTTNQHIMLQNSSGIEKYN

Row | SMILES | inhibition
1 | O=C(CO/N=C/c1ccccc1O)NNC(=O)c1ccccc1Cl | 0.6% (inactive)
2 | O=C(NCc1ccccn1)c1ccc2nc(-c3ccco3)c(-c3ccco3)nc2c1 | 65.8% (active)
3 | Cc1cc(C)c2c(Cn3ccnc3)cc(=O)oc2c1 | -1.95% (inactive)
4 | Cc1ccc(-n2c(Cc3cccs3)nnc2SCC(=O)OC(C)C)cc1 | 34% (active)
5 | O=C(COc1coc(CN2CCN(c3ccccc3)CC2)cc1=O)N1CCc2ccccc21 | -5.69% (inactive)
6 | CC(C)(C)NC(=O)C(c1ccc(Cl)cc1)N(CCO)C(=O)c1snc(C(N)=O)c1N (centres undefined) | -1.41% (inactive)
7 | CC1CCCCC1NC(=O)COC(=O)Cc1ccc(Cl)cc1 (centres undefined) | 35.3% (active)
8 | O=C(CCC1CCCCC1)Nc1cc(C(F)(F)F)ccc1N1CCOCC1 | 37.1% (active)
9 | O=C(COC(=O)c1c(Cl)cccc1Cl)Nc1cccc(S(=O)(=O)NC2=NCCCCC2)c1 | 0.66% (inactive)
10 | O=[N+]([O-])c1cc(S(=O)(=O)CCCN2CCOCC2)ccc1F | 0.16% (inactive)
11 | Clc1ccccc1CSc1nnc(-c2ccco2)c(-c2ccco2)n1 | 74.6% (active)
12 | COc1ccc(OC)c(NC(=O)C2CCCN2S(=O)(=O)c2cccc3nsnc23)c1 (centres undefined) | 1.9% (inactive)
13 | N#CC1=C(N)Oc2c(sc3ccccc23)C1c1ccco1 (centres undefined) | 26.5% (active)
14 | COCCN1C(=O)C(=O)/C(=C(/O)c2ccc(S(=O)(=O)N3CCOCC3)cc2)C1c1ccc(OC)c(OC)c1 (centres undefined) | 0.25% (inactive)
15 | CN(CC(=O)NCC(c1ccccc1)N1CCCC1)S(=O)(=O)c1ccc(Cl)cc1 (centres undefined) | -2.68% (inactive)
16 | Cc1coc2c(O)cc3c(c12)OC1(N2CCCCC2)C(=O)NCCCC31 (centres undefined) | 27.6% (active)
17 | O=C(Nc1ccc(OC(F)(F)F)cc1)c1ccc2c(c1)no[n+]2[O-] | 25.4% (active)
18 | Cc1c(C)c2ccc(OCC(=O)N3CCC(C(=O)O)CC3)c(C)c2oc1=O | -1.32% (inactive)
19 | O=C(C1CCN(Cc2ccc(Cl)cc2)CC1)N1CCN(Cc2ccc3c(c2)OCO3)CC1 | 6.74% (inactive)
20 | CC(=O)Nc1ccc(Oc2ccc3c(c2)C(=O)NC3=O)cc1 | -0.12% (inactive)
21 | O=S(=O)(N/N=C\c1cccn1-c1ccccc1)c1ccc2ccccc2c1 | 25% (active)
22 | Cc1cccc(C)c1Nc1nnc(SCC(=O)NCCCN2CCCC2=O)s1 | 1.62% (inactive)
23 | COc1cc(/C=N/NC(=O)c2cc(C)n(-c3ccc(F)cc3)c2C)cc(OC)c1O | 9.67% (inactive)

Row | SMILES | inhibition
24 | Cc1nc(NC(=O)c2cccc(Cl)c2)sc1-c1csc(Nc2cccc(Cl)c2)n1 | 11.3% (inactive)
25 | COc1ccc(S(=O)(=O)Nc2cccc3c2O[C@H](CN(C)S(=O)(=O)c2ccc(OC)cc2)[C@@H](C)CN([C@H](C)CO)C3=O)cc1 | 3.76% (inactive)
26 | COc1ccc(/C=C/C(=O)c2ccc(NS(=O)(=O)c3ccc(C)cc3)cc2)cc1O | 23.6% (inactive)
27 | O=C(COC(=O)c1ncc(Cl)c(Cl)c1Cl)NCc1ccccc1 | 14.3% (inactive)
28 | Oc1cccc(/C=N/Nc2ccc(Cl)nn2)c1O | 54.6% (active)
29 | CC(Oc1ccccc1)C(=O)Nc1oc(-c2ccco2)c(-c2ccco2)c1C#N (centres undefined) | 28.7% (active)
30 | COc1cc(NS(=O)(=O)c2ccc(NC(C)=O)cc2)cc(OC)c1 | 2.89% (inactive)
31 | COc1cccc(CNC(=O)CCC2CCCN(C(=O)c3ccoc3C)C2)c1 (centres undefined) | 5.56% (inactive)
32 | O=C(CN1CCN(c2cccc(Cl)c2)CC1)Nc1ccc(S(=O)(=O)N2CCOCC2)cc1 | 5.13% (inactive)
33 | COc1cc(NC(=O)CCS(=O)(=O)c2ccc3c(c2)oc(=O)n3C)cc(OC)c1 | 3.91% (inactive)
34 | CCn1c(SCC(=O)N/N=C/c2ccccc2OCC(=O)O)nnc1-c1ccc(C(C)(C)C)cc1 | 11.4% (inactive)
35 | CC1(N2CCOCC2)CC2(O)C(=[N+]1[O-])CCc1nonc12 (centres undefined) | 11.9% (inactive)
36 | COc1ccc(S(=O)(=O)N(C)CC(=O)N2CCCC2)cc1 | -1% (inactive)
37 | CCCCN1C(=O)C(=O)N(CC(=O)Nc2cccc(C(C)=O)c2)C1=O | -0.13% (inactive)
38 | CCOCCCNC(=O)C(=O)NCCCOCC | 7.96% (inactive)
39 | CCCCn1c(N)c(N(CC(C)C)C(=O)c2cnc(C)cn2)c(=O)[nH]c1=O | 7.57% (inactive)
40 | COc1ccc(N2CC(C(=O)NCCN3C(=O)S/C(=C\c4cccnc4)C3=O)CC2=O)c(OC)c1 (centres undefined) | 65.4% (active)
41 | COCC(C)NC(=O)c1ccc(Cl)c(Cl)c1 (centres undefined) | 4.84% (inactive)
42 | O=C(Nc1ccccc1F)c1ccccc1-c1ccc(C(F)(F)F)cc1 | 0.76% (inactive)
43 | O=C(C1CC(=O)N(c2ccc(Br)cc2)C1)N1CCCC1 (centres undefined) | 2.26% (inactive)
44 | COC(=O)c1ccc(COc2ccc(/C=C/C(=O)c3ccc(OC)c(CSCC(=O)O)c3)cc2OC)cc1 | 28.7% (active)
45 | CC1=C/C(=N\OS(=O)(=O)c2ccccc2)C=CC1=O | 0.71% (inactive)
46 | CCOc1ccccc1NC(=O)CCc1nnc2ccc(NCc3ccco3)nn12 | 6.27% (inactive)

Row | SMILES | inhibition
47 | CCOC(=O)c1c(C)oc2cc(Sc3ccccc3)c(O)c(O)c12 | 27.6% (active)
48 | O=C(Nc1cccc(F)c1)c1cc(-c2ccco2)nc2ccccc12 | 16% (inactive)
49 | O=C(COc1ccc(/C=N/NS(=O)(=O)c2ccccc2)cc1)NCCc1ccccc1 | 4.79% (inactive)
50 | COC(=O)c1ccc(C(NC(=O)OCc2ccccc2)/C(F)=C/[C@@H](C)C(=O)O)cc1 (some centres undefined) | 6.41% (inactive)
51 | COc1ccccc1C(=O)NCC(=O)NCCSc1ccc(Br)cc1 | 28.6% (active)
52 | COc1ccc(/C=C2\SC(=S)N(CCCC(=O)NC3CCCC3)C2=O)cc1OC | -4.96% (inactive)
53 | CN(CC(=O)Nc1ccc(OC(F)F)cc1)S(=O)(=O)/C=C/c1ccccc1 | 5.82% (inactive)
54 | Cc1ccc(-c2noc(CSc3nnc(-c4ccncc4)n3-c3ccc(F)cc3)n2)cc1 | 61.4% (active)
55 | O=C(Cn1ncc2c3ccccc3n(Cc3ccccc3)c2c1=O)NCc1ccccn1 | -0.14% (inactive)
56 | Cc1nn(CC(=O)Nc2ccc3c(c2)OCO3)c(C)c1[N+](=O)[O-] | -3.11% (inactive)
57 | O=c1[nH]cnc2c1c(-c1ccccc1)cn2-c1ccc(F)cc1 | 29.6% (active)
58 | CC(NS(=O)(=O)c1ccc(Br)cc1)C(=O)NCC1CCCO1 (centres undefined) | 1.93% (inactive)
59 | O=C(O)/C(=C/c1cccnc1)NC(=O)c1ccccc1 | -3.24% (inactive)
60 | CCC(C)NC(=O)CSC1=Nc2ccccc2C2=NC(CCC(=O)NCc3ccco3)C(=O)N12 (centres undefined) | 2.48% (inactive)
61 | CCOc1ccc(NS(=O)(=O)c2ccc(C(=O)NCC(c3ccccc3OC)N3CCCC3)cc2)cc1 (centres undefined) | 51.8% (active)
62 | CCCCNC(=O)C1CCC(=O)N1CCc1ccccc1 (centres undefined) | 3.82% (inactive)
63 | CCc1nnc(SCc2cccc(F)c2)nc1CC | 7.48% (inactive)
64 | COc1ccc(S(=O)(=O)N(C)C[C@@H]2Oc3ccc(NC(=O)Nc4c(C)noc4C)cc3C(=O)N([C@H](C)CO)C[C@@H]2C)cc1 | 1.97% (inactive)
65 | C/C=C/C(=O)OCc1csc(CC(=O)Nc2ccccc2C)n1 | -0.07% (inactive)
66 | CCN(CC)S(=O)(=O)c1ccc(N2CCOCC2)c(NC(=O)C(C)Oc2ccc(F)cc2)c1 (centres undefined) | 10.3% (inactive)
67 | COc1ccc(CCNC(=O)Cc2ccc(C)cc2)cc1OC | 0.86% (inactive)
68 | CCC(=O)c1ccc(OCC(=O)Nc2ccc(N3CCCCC3)cc2)cc1 | 3.34% (inactive)
69 | O=C(Nc1cccc(S(=O)(=O)NC2=NCCC2)c1)C1CCCCC1 | 3.38% (inactive)

Row | SMILES | inhibition
70 | Cc1cccc(CCNS(=O)(=O)c2ccc(S(=O)(=O)NC3CCCC3)cc2)c1 | 27.3% (active)
71 | Cn1c2ccccc2c2cc(/C=C(\NC(=O)c3ccccc3)C(=O)NCC(=O)O)ccc21 | 24.7% (active)
72 | CCCCCCSc1ccc([C@@H]2[C@H]3C(=O)N(CC)C(=O)[C@H]3[C@]3(C(=O)OC)CCCCN23)cc1 | 6.84% (inactive)
73 | COC(=O)c1c(C)oc(C)c1S(=O)(=O)NCc1ccc(Cl)cc1 | -8.68% (inactive)
74 | CCN(CC)S(=O)(=O)c1ccc2[nH]cc(C(=O)NCCc3ccccc3)c(=O)c2c1 | -0.23% (inactive)
75 | CCc1ccc(CN(C)Cc2nc(Cc3ccccc3)no2)nc1 | 1.77% (inactive)
76 | CCC(=O)NC(=Nc1nc2ccccc2s1)NC(=O)CC | 1.11% (inactive)
77 | O=C(OCCO)c1cc(Cl)c(C(=O)OCCO)cc1Cl | 1.07% (inactive)
78 | COc1ccc(NC(=O)c2cc(-c3ccc(C)o3)nc3ccccc23)cc1 | 11.4% (inactive)
79 | O=C1CCC([N+](=O)[O-])C(c2ccccc2Br)N1 (centres undefined) | 2.25% (inactive)
80 | O=C(NC(=S)Nc1ccc(Cl)c(C(=O)O)c1)c1cncc(Br)c1 | 0.25% (inactive)
81 | O=C(Nc1ccc(-c2ccc3nncn3n2)cc1)C1CCCCC1 | 3.72% (inactive)
82 | Cc1ccc(-n2nc3ccc(NC(=O)/C=C/c4ccco4)cc3n2)cc1C | -3.71% (inactive)
83 | Cc1cc(=O)[nH]c(SCc2ccc(Cl)cc2)n1 | -2.26% (inactive)
84 | C=CCNC(=O)C1CC2c3ccccc3C1c1ccccc12 (centres undefined) | 3.92% (inactive)
85 | Cc1cccc(C)c1NC(=O)CNC(=O)Cc1ccc(Br)cc1 | 1.92% (inactive)
86 | CCn1cc(C(=O)NCCC(=O)NCCO)c(=O)c2cc3c(cc21)OCO3 | 4.78% (inactive)
87 | O=C(NCCc1ccccn1)c1cc(C(=O)C2CCCCC2)c[nH]1 | 4.41% (inactive)
88 | Cn1cccc1C(C#N)c1ccccc1C#N (centres undefined) | 6.28% (inactive)
89 | O=C(CC1C(=O)NCCN1CC(c1ccccc1)c1ccccc1)NCCc1cn[nH]c1 (centres undefined) | 7.44% (inactive)

Reference: PubChem BioAssay AID463082 (The Scripps Research Institute Molecular Screening Center, 2010)
